# Laboratory results taken from PubChem BioAssay (NCATS).
# Active and inactive are the calls of the source. Calls come from the whole dose curve.
# Experiment: qHTS drug screen for cell cycle checkpoint inhibitors in PARPi-resistant BRCA-mutant ovarian cancer cell lines. (AID 1963452)
# Details: PEO1/OlaR viability, CellTiter-Glo luminescence, 96 h; for Z-AUC: stronger effect = lower value
# Outline: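 PEO1, PEO4 and PEO1/OlaR ovarian cancer cells, 600 per well, exposed 96 h at 37C to a dilution series. Viability read by CellTiter-Glo luminescence, normalized to DMSO and empty wells; activity summarized as Z-AUC.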
# [1] = measured here: PEO1 parental Z-AUC
# Potency is the fitted concentration of half-maximal effect.
Compound,Z-AUC,Z-AUC [1],Z-AUC (measured here: PEO4 Z-AUC),Potency
CC#CCn1c(N2CCC[C@@H](N)C2)nc2c1c(=O)n(Cc1nc(C)c3ccccc3n1)c(=O)n2C,-0.285 (inactive),0.131,-0.262,
Cc1ccc(C(=O)Nc2cccc(C(F)(F)F)c2)cc1Nc1nc(-c2cccnc2)nc2c1cnn2C,0.462 (inactive),0.182,0.562,
c1ccc2c(Cc3c[nH]c4ccccc34)c[nH]c2c1,0.829 (inactive),0.126,-0.359,
CN(C)Cc1cccc(N=C(c2ccccc2)c2c(O)[nH]c3cc(C(=O)N(C)C)ccc23)c1,-0.969 (inactive),-0.73,-1.01,
N[C@@]1(C(=O)O)CS(=O)(=O)[C@H]2[C@H](C(=O)O)[C@H]21,-0.18 (inactive),0.223,0.235,
CC(=O)Oc1cc2c(s1)CCN(C(C(=O)C1CC1)c1ccccc1F)C2 (configuration not stated),0.888 (inactive),0.469,0.814,
O=C(CCN1CCN(C(=O)OCc2cc(Cl)cc(Cl)c2)CC1)c1ccc2[nH]c(=O)oc2c1,0.428 (inactive),0.576,0.591,
O=C(Nc1cc(Cl)cc2c1[nH]c1cnccc12)c1cccnc1,0.696 (inactive),0.253,0.368,
O=C1C(Cl)=C(NCCN2CCOCC2)C(=O)c2ncccc21,-1.13 (inactive),-1.16,-1.1,
CCn1c(C(=O)N(C2CC2)C2CC2)cc2c3c(ncn3C)c(Nc3cc(C)n(C)n3)nc21,0.749 (inactive),1.24,1.3,
O=C(O)CCC1CCC(c2cc(F)ccc2F)(S(=O)(=O)c2ccc(Cl)cc2)CC1 (configuration not stated),1.02 (inactive),0.969,0.83,
COc1ccc2c(Oc3ccc(NC(=O)c4c(C)n(CC(C)(C)O)n(-c5ccccc5)c4=O)nc3)ccnc2c1,0.509 (inactive),0.436,-0.433,
NC(=O)c1cnc(-c2ccc(C3(N)CCC3)cc2)c(-c2ccccc2)c1,0.0998 (inactive),-0.472,-0.533,
CCNc1cc(NC2CCC(O)CC2)nc(Nc2ccc3c(ccn3Cc3ccccc3)c2)n1 (configuration not stated),0.474 (inactive),0.235,0.72,
NC(=O)[C@@H](CCC(F)(F)F)N(Cc1ccc(-c2ncon2)cc1F)S(=O)(=O)c1ccc(Cl)cc1,0.459 (inactive),0.342,0.442,
CC(C)[C@H](CO)Nc1nc(Nc2ccc(C(=O)O)c(Cl)c2)c2ncn(C(C)C)c2n1,-0.776 (inactive),0.263,0.0501,
CC(C)(C(=O)NCC(F)(F)C(F)(F)F)C(=O)N[C@@H]1C(=O)Nc2ccccc2-c2ccccc21,0.455 (inactive),0.706,0.383,

Compound,Z-AUC,Z-AUC [1],Z-AUC (measured here: PEO4 Z-AUC),Potency
Oc1ccc(C2=Cc3ccc(O)cc3OC2)cc1,-0.664 (inactive),-0.782,-0.812,
Cc1ccc(Nc2cc(-c3cccc(N4C(=O)c5ccccc5C4=O)c3)ncn2)cc1NS(C)(=O)=O,-0.648 (inactive),-0.644,-0.365,
NC(=O)c1cccc(-c2cc(Nc3ccc(OC(F)(F)F)cc3)ncn2)c1,1.26 (inactive),0.548,0.648,
CO[C@H]1C(=O)[C@]2(C)[C@@H](OC)C[C@H]3OC[C@@]3(OC(C)=O)[C@H]2[C@H](OC(=O)c2ccccc2)[C@]2(O)C[C@H](OC(=O)[C@H](O)[C@@H](NC(=O)OC(C)(C)C)c3ccccc3)C(C)=C1C2(C)C,,-2.35,-2.45,7.8 nM (active)
CC(C)C(=O)Nc1ncc(-c2cc(C(F)F)nn2-c2c(Cl)cccc2Cl)s1,-0.482 (inactive),0.209,0.42,
CCCCCCCCCCCC1=C(O)C(=O)C=C(O)C1=O,1.62 (inactive),1.09,1.19,
CC(C(=O)O)c1ccc(-c2ccccc2)c(F)c1 (configuration not stated),0.668 (inactive),0.939,1.4,
N#CC1(c2ccc(NC(=O)c3cccnc3NCc3ccncc3)cc2)CCCC1,1.21 (inactive),1.37,1.27,
O=C(NOCC(O)CO)c1cc(Br)c(F)c(F)c1Nc1ccc(I)cc1F (configuration not stated),0.348 (inactive),0.513,0.38,
CC(C)(C)C(=O)Oc1ccc2c(c1)nc(NC(=O)c1cccc([N+](=O)[O-])c1)n2CCCO,-0.205 (inactive),0.0755,-0.141,
CC(C)(C)Cn1c(N)nc2ccc(-c3[nH]c(C(C)(C)C)nc3-c3ccc(F)cc3)nc21,-0.716 (inactive),-1.14,-1.15,
Cc1cccc(Nc2nc(-c3ccncc3)cs2)c1,0.772 (inactive),0.626,0.437,
COc1cc2ncnc(Nc3ccc(F)c(Cl)c3)c2cc1OCCCN1CCOCC1,0.988 (inactive),0.863,0.585,
CCCCCNC(=O)N1CCC(CN(Cc2ccc(Cl)cc2)Cc2ccc([N+](=O)[O-])s2)C1 (configuration not stated),-0.865 (inactive),0.128,-0.734,
CN(C[C@@H]1COCCO1)S(=O)(=O)Nc1ccc2ccc3ncc(-c4cnn(C)c4)cc3c(=O)c2c1,-0.656 (inactive),-0.332,-0.0714,
CC1(C)CCC(CN2CCN(c3ccc(C(=O)NS(=O)(=O)c4ccc(NCC5CCOCC5)c([N+](=O)[O-])c4)c(Oc4cnc5[nH]ccc5c4)c3)CC2)=C(c2ccc(Cl)cc2)C1,0.0291 (inactive),0.742,0.833,
O=C(NCc1ccncc1)C12C[C@H]3C[C@@H](C1)CC(c1ccc(Cl)cc1)(C3)C2,0.0323 (inactive),0.866,0.86,
